Measurements published in the supplement of paper PMC6555819.

How the values were obtained:
Assay in all cases: PBM binding z-score (relative to random genomic background probes); higher = stronger binding; sequences stand for … in GC…GCGATTGACAGCGTAGAATGAAGG
[1] = system: FXR:RXRa (NR concentration 270 nM, RXRa partner concentration 90 nM)
In short: (§1)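 Ligand-free nuclear receptor dimers were applied to custom Agilent 4×180K protein-binding microarrays whose double-stranded probes carried direct-repeat seeds, single-nucleotide variants, half-site ablations and random human genomic background sequences in 34-nt variable regions. Incubation lasted 1 h. Binding z-scores were computed against the random background probes from regression-normalized fluorescence.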

[2] = system: LXRa:RXRa (NR concentration 270 nM, RXRa partner concentration 90 nM)
In short: as §1

[3] = system: LXRa homodimer (NR concentration 270 nM)
In short: as §1

[4] = system: LXRb:RXRa (NR concentration 270 nM, RXRa partner concentration 90 nM)
In short: as §1

[5] = system: LXRb homodimer (NR concentration 270 nM)
In short: as §1

[6] = system: PPARa:RXRa (NR concentration 270 nM, RXRa partner concentration 90 nM)
In short: as §1

[7] = system: PPARg:RXRa (NR concentration 180 nM, RXRa partner concentration 90 nM)
In short: as §1

[8] = system: PPARg:RXRa 270nM:90nM, anti-RXR (NR concentration 270 nM, RXRa partner concentration 90 nM)
In short: as §1

[9] = system: PPARg:RXRa 30nM:10nM, anti-RXR (NR concentration 30 nM, RXRa partner concentration 10 nM)
In short: as §1

[10] = system: PPARg:RXRa 90nM:30nM, anti-RXR (NR concentration 90 nM, RXRa partner concentration 30 nM)
In short: as §1

[11] = system: PPARg:RXRa DBDmut IVT, anti-RXR (DBD mutation: RXRa K156A/R161A, NR concentration 270 nM, RXRa partner concentration 90 nM)
In short: as §1

[12] = system: PPARg:RXRa IVT, anti-PPARg (NR concentration 270 nM, RXRa partner concentration 90 nM)
In short: as §1

[13] = system: PPARg DBDmut:RXRa IVT, anti-PPARg (DBD mutation: PPARg1 K132A/R137A, NR concentration 270 nM, RXRa partner concentration 90 nM)
In short: as §1

[14] = system: PPARg DBDmut IVT, anti-PPARg (DBD mutation: PPARg1 K132A/R137A, NR concentration 270 nM)
In short: as §1

[15] = system: PPARg homodimer (NR concentration 180 nM)
In short: as §1

[16] = system: PXR:RXRa (NR concentration 270 nM, RXRa partner concentration 90 nM)
In short: as §1

[17] = system: PXR homodimer (NR concentration 270 nM)
In short: as §1

[18] = system: RARa:RXR (NR concentration 270 nM, RXRa partner concentration 90 nM)
In short: as §1

[19] = system: RARa homodimer (NR concentration 270 nM)
In short: as §1

[20] = system: RARb:RXRa (NR concentration 270 nM, RXRa partner concentration 90 nM)
In short: as §1

| Sequence | PBM binding z-score [1] | PBM binding z-score [2] | PBM binding z-score [3] | PBM binding z-score [4] | PBM binding z-score [5] | PBM binding z-score [6] | PBM binding z-score [7] | PBM binding z-score [8] | PBM binding z-score [9] | PBM binding z-score [10] | PBM binding z-score [11] | PBM binding z-score [12] | PBM binding z-score [13] | PBM binding z-score [14] | PBM binding z-score [15] | PBM binding z-score [16] | PBM binding z-score [17] | PBM binding z-score [18] | PBM binding z-score [19] | PBM binding z-score [20] |
| --- | --- | --- | --- | --- | --- | --- | --- | --- | --- | --- | --- | --- | --- | --- | --- | --- | --- | --- | --- | --- |
| CGTACAAGGTCAAGGTCAGTGAAAGAGACTCGAA | 7.99 | 5.91 | 1.33 | 5.06 | 1.34 | 6.47 | 7.35 | 6.73 | 3.62 | 5.87 | 4.64 | 5.48 | 1.83 | 0.837 | 4.4 | 5.27 | 1.65 | 5.96 | 2.4 | 5.65 |
| CGTCCAAGGTCGAGGTCAGTGAAAGAGACTCGAA | 4.56 | 3.15 | 0.186 | 2.74 | -0.695 | 4.31 | 2.53 | 3.25 | 0.231 | 1.81 | 1.1 | 2.35 | -1.04 | -1.22 | 1.43 | 3.59 | 0.491 | 3.61 | -0.0434 | 4.39 |
| GATACAGGGTCAAGTCCAGAGTACGCGTATTGAT | 7.3 | 4.84 | 0.0543 | 4.3 | 0.511 | 5.77 | 5.91 | 5.85 | 2.51 | 4.33 | 3.07 | 4.1 | 1.84 | 0.844 | 4.21 | 4.36 | 0.54 | 5.16 | 1.38 | 4.64 |
| TCAGACGGGTGAAGGTAACTCAGGTACGCAGTCG | 0.211 | 1.12 | -0.137 | 0.138 | -0.885 | 1.02 | 0.625 | 1.66 | 2.83 | 2.17 | 1.98 | 0.818 | -0.457 | -0.479 | 0.581 | 0.181 | -0.137 | 0.411 | -0.487 | 0.641 |
| TCATGTAGGTAAACAGGTGAAAGTCCGTAAGTTA | 0.441 | 0.537 | -0.185 | 0.487 | -0.709 | 2.46 | 3.06 | 3.74 | 3.38 | 3.64 | 4.93 | 5.27 | 0.599 | 0.663 | 1.08 | 0.463 | 0.296 | 0.664 | 0.834 | 0.451 |
| CCTTACGGGTCACTGACAGGTTATAGCTTTTGGA | 4.62 | 4.13 | 0.331 | 3.35 | -0.0774 | 4.88 | 3.89 | 4.21 | 1.73 | 3.06 | 3.62 | 3.94 | -0.188 | -0.142 | 1.82 | 3.38 | -0.201 | 4.13 | 0.634 | 3.74 |
| CCTATTAGTTGACCATAATGGCAACCGAAGCTCG | 0.282 | 0.486 | 0.78 | 0.483 | 1.03 | 0.289 | 0.468 | -0.0519 | -0.187 | 0.0677 | 0.772 | 0.551 | 0.742 | 1.21 | 2 | 0.599 | 1.05 | 0.673 | 2.52 | 0.621 |
| TCTTGTAGATCAAGTAGGTTAAGAAAGCCTGAGT | 0.567 | 0.521 | 0.138 | 0.441 | -0.306 | 1.17 | -0.25 | 1.46 | 2.57 | 2.04 | 2.13 | 2.44 | 0.611 | 0.864 | 0.365 | 0.513 | 0.364 | 0.645 | 0.0237 | 0.154 |
| CCTTACGGGTCATGGTTATAGCACGGGTGGTACG | 5.13 | 3.14 | -0.115 | 2.68 | -0.0469 | 4.97 | 3.99 | 4.19 | 1.44 | 3.03 | 1.34 | 3.31 | 0.473 | -0.548 | 1.58 | 2.96 | 0.0669 | 3.6 | 0.484 | 3.64 |
| ATCTCTAGCTAAAGTTCAGTGAAAGATCGATAGA | 0.485 | 1.83 | 1.89 | 1.01 | 0.585 | 1.74 | 1.63 | 3.25 | 1.53 | 2.85 | -0.514 | 0.413 | 0.743 | 0.86 | 1.51 | 1.8 | 1.85 | 1.04 | 1.01 | 2.68 |
| CAAACTAGGTCAAGGTGAAAGTCGGTTTGTGCCA | 3.92 | 2.88 | 0.394 | 1.93 | 0.139 | 5.18 | 8.7 | 7.35 | 6.13 | 7.28 | 8.58 | 8.62 | 2.55 | 1.53 | 1.47 | 1.65 | 0.138 | 2.19 | 0.4 | 4.2 |
| TCATATTGGTAATACAGGTGAAAGTCGGCATCTA | 1.28 | 1.16 | 0.763 | 1.2 | 0.359 | 1.79 | 1.09 | 2.7 | 3.88 | 3.11 | 2.7 | 1.89 | 0.751 | 1.85 | 1.69 | 0.947 | 0.763 | 1.09 | 1.43 | 0.496 |
| TCATATAGGTAAATGCTAGGTGAAAGTTCGATCT | 1.23 | 1.18 | 0.931 | 1.27 | -0.0844 | 2.74 | 3.2 | 4.57 | 4.77 | 4.78 | 3.99 | 3.4 | 1.55 | 1.1 | 1.29 | 1.17 | 0.91 | 1.61 | 1.71 | 0.871 |
| TCTTGTAGATCAACGGGAGGTTAAGAAAGATCGA | 0.553 | 1.31 | 0.00977 | 1.17 | 0.12 | 1.49 | -0.121 | 1.58 | 2.52 | 2.01 | 2.28 | 0.974 | 0.226 | -0.0514 | 0.14 | 0.94 | 0.02 | 1.14 | 0.281 | 0.648 |
